Assay outcomes: PubChem BioAssay, The Scripps Research Institute Molecular Screening Center
In the library only some 3.5% were active in any assay of this set; here they are far more common.
GPR151 ag: human GPR151 activation | PathHunter beta-arrestin GPR151 cells, luminescence | 650,000 tested, 1% active | activation, % at 11.2 µM | Q8TDV0; in the data active = activation above about 4.9%;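 note: 0% = median of compound wells and 100% = cells with positive control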
TEAD-YAP inh: TEAD-YAP interaction inhibition. HEK-TIYL cells, TEAD-Gal4/YAP UAS-luciferase luminescence. inhibition, % at 9.12 µM. 640,000 tested, 1.4% active. AID 1259422; in the data active = inhibition above about 32%;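 note: 0% = median of test compound wells and 100% = reference inhibitor wells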
MITF primary: blocks human microphthalmia-associated transcription factor | O75030 | AlphaScreen MITF homodimerization, bead proximity signal | inhibition, % at 2.6 µM | 650,000 tested, 0.91% active | AID 1259374; in the data active = inhibition above about 50%;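 note: 0% = vehicle wells with protein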
Target sequence (O75030 whole entry, looked up): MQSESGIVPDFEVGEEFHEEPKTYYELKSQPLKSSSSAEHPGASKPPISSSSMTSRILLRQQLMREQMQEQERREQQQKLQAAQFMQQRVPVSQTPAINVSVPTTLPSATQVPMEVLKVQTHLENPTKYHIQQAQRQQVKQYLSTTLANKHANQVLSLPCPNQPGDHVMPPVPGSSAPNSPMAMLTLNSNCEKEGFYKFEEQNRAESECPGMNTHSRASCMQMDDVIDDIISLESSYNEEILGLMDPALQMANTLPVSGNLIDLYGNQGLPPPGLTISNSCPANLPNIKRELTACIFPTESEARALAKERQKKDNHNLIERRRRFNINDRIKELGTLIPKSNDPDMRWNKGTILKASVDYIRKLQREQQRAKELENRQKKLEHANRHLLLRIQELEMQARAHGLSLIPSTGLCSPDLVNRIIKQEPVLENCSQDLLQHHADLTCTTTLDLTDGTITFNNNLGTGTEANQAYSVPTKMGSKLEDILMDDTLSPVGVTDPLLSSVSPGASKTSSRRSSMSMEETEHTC
FBW7 act: activators of human E3 ligase FBW7. AlphaScreen FBW7–phospho-cyclin E peptide binding, activator screen. 650,000 tested, 0.13% active. Q969H0. normalized activity (activation), % at 26.1 µM. AID 1259310; in the data active = normalized activity above about 1.9%;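 note: purified mutant Fbw7 with reduced substrate affinity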
MITF inh conf: human MITF inhibition, confirmation | shares compounds with MITF primary | AlphaScreen MITF homodimerization, biotin/His-MITF beads | inhibition, % at 2.6 µM | 4,700 tested, 16% active;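 active = inhibition above a cutoff derived from the DMSO control wells, cut at about 28% in these data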;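 note: 0% = MITF dimer wells with DMSO only; inhibitors lower the bead chemiluminescence by keeping MITF from dimerizing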
AS interf DR: counter-screen: compounds optically interfering with AlphaScreen. shares compounds with MITF primary. AlphaScreen optical interference counterscreen, cell-free. IC50, µM. 480 tested, 6% active. AID 1259373; call rule not given here
AlphaScreen intf2: counter-screen: compounds optically interfering with AlphaScreen; shares compounds with MITF primary; LysRS AlphaScreen counterscreen, signal interference, triplicate; inhibition, % at 2.6 µM; 4,700 tested, 7.6% active; AID 1259376;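 active = inhibition above a cutoff derived from the DMSO control wells, cut at about 30% in these data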
* marks the source's active call; other numbers are inactive results; nt = no result shown.

SMILES	GPR151 ag	TEAD-YAP inh	MITF primary	FBW7 act	MITF inh conf	AlphaScreen intf2	others
O=C(CSc1ccc(-c2cccnc2)nn1)NCc1ccccc1	0	8	51*	0	5	-3
OC(COC1CCCc2ccccc21)CN1CCN(Cc2ccc3c(c2)OCO3)CC1 (stereo unspecified)	1	-5	80*	0	12	10
COc1cccc(CN2CCCC(C(=O)N3CCCCC3)C2)c1 (stereo unspecified)	-1	9	69*	0	-13	-3
O=C(CNC1CCCCC1)Nc1c2c(nc3c1CCC3)CCCC2	0	3	74*	0	-12	-3
Cn1c(Nc2nc(NCc3ccccc3)c3ncn(C4CCCCC4)c3n2)nc2ccccc21	3	4	-1	0	nt	nt
COCCNc1ccc2ncc(-c3cccc(C(F)(F)F)c3)n2n1	0	5	65*	0	6	15
OC(COCc1ccc(Cl)cc1)CN1CCCC1 (stereo unspecified)	1	-9	16	0	nt	nt
CC(C)Nc1cc(N(C)CCO)c2noc3c2c1C(=O)c1ccccc1-3	0	15	26	0	nt	nt
Clc1cnc(Nc2ccc(-n3cnc(N4CCOCC4)n3)cc2)nc1-c1ccno1	-1	9	4	1	nt	nt
Cc1ccc2c(c1)C(C)CC(C)(C)N2C(=O)CN1CCN(C)CC1 (stereo unspecified)	2	-3	-4	0	nt	nt
COc1cccc(CN2CCC(N3CC(C)OC(C)C3)CC2)c1OC (stereo unspecified)	1	-5	87*	0	-22	-3
CN(C)CC(C)(C)CNC(=O)C1CCN(Cc2ccccc2Cl)CC1	0	2	63*	0	-20	-1
CCC(C)NC(=O)CN(c1ccccc1Cl)S(C)(=O)=O (stereo unspecified)	0	-3	-6	0	nt	nt
N#Cc1ccc(NC(=O)COC(=O)c2ccc3c(c2)OCO3)cc1	0	3	2	0	nt	nt
O=C(c1ccccc1)N1CCC(N2CCN(Cc3ccccc3)CC2)CC1	-2	11	83*	0	5	-2
O=C(O)c1cc(C(=O)O)cc(-c2ccc(/C=N\n3cnnc3)o2)c1	-1	9	63*	0	38*	6	AS interf DR=>6.5
COc1ccc(/C=C2\SC(=N)N(C)C2=O)cc1OC	0	-8	9	0	nt	nt
Cc1cc(C)c(NS(=O)(=O)c2ccc3c4c2CC(=O)N4CC(C)S3)c(C)c1 (stereo unspecified)	0	4	-4	0	nt	nt
CC(=O)Nc1ccc2nc(SCC(=O)N3CCN(c4ccccc4)CC3)sc2c1	-1	14	10	1	nt	nt
CCN1CCN(C(=O)CN(c2cccc(Cl)c2C)S(C)(=O)=O)CC1	3	3	5	0	nt	nt
Cc1ccccc1CN1CCN(S(=O)(=O)c2ccc([N+](=O)[O-])cc2)CC1	-1	4	71*	0	25	23
CCOc1ccc(/C(O)=C2\C(=O)C(=O)N(CCN(CC)CC)C2c2ccc(OC)c(OC)c2)c(C)c1 (stereo unspecified)	0	0	-6	0	nt	nt
C[C@H]1NC(=O)[C@H]2CN(C(=O)NC3CCCCC3)CCN2C1=O	-1	-3	75*	0	74*	-9	AS interf DR=>6.5
OC(CNCCN1CCOCC1)COc1ccccc1 (stereo unspecified)	1	-6	75*	0	4	2
CC(=O)c1ccc(OCC(O)CN(C)CCC#N)cc1 (stereo unspecified)	1	-3	66*	0	4	4
SMILES	GPR151 ag	TEAD-YAP inh	MITF primary	FBW7 act	MITF inh conf	AlphaScreen intf2	others
O=C(CSc1nnc(-c2ccco2)c(-c2ccco2)n1)Nc1cccc(C(=O)O)c1	1	1	26	0	nt	nt
CCC(C)(C(=O)NC1CCCCC1)N(CC1CCCO1)C(=O)c1ccc(=O)[nH]c1 (stereo unspecified)	-1	4	79*	0	-7	-4
O=C(O)c1cccc(N2C(=O)CC(Nc3ccc(N4CCOCC4)cc3)C2=O)c1 (stereo unspecified)	-2	-5	70*	0	69*	4	AS interf DR=>6.6
COc1ccc(CCNC(=O)CSc2nc3ccsc3c(=O)n2C2CCCCC2)cc1OC	-1	-8	14	0	nt	nt
CCc1ccc(CN2CCN(C3CCC(C)CC3)CC2)cc1 (stereo unspecified)	0	-4	69*	0	0	5
COC(=O)c1ccc2c(=O)n(CCN3CCOCC3)c(SCC(=O)c3ccc(Cl)cc3)nc2c1	0	3	-7	0	nt	nt
c1ccc2c(OCCN3CCCCC3)cccc2c1	0	-1	-1	0	nt	nt
NC(=O)c1ccc(NC(=O)/C=C/c2ccco2)cc1	1	-17	15	0	nt	nt
CCC(C)c1ccccc1OCCCNCCCOC (stereo unspecified)	1	1	60*	0	3	1
CCN1CCN(CC(=O)N/N=C/c2cc(Br)cs2)CC1	0	20	68*	1	-1	3
O=S(=O)(NCc1ccccc1)c1ccc(S(=O)(=O)NCc2ccncc2)cc1	3	29	5	0	nt	nt
CCOc1ccc(CN2CCN(C(=O)c3cccs3)CC2)cc1	-1	8	60*	0	9	14
O=C(C1CCCN(Cc2cccc(Cl)c2)C1)N1CCCCC1 (stereo unspecified)	1	-3	44	0	nt	nt
COc1ccccc1C(=O)N1CCN(c2ccccc2OC)CC1	2	8	-8	0	nt	nt
NC(=O)CSc1nc(-c2ccc(Br)cc2)nc2ccccc12	-1	-8	-1	0	nt	nt
Cc1ccc(NS(=O)(=O)c2cc(Br)cnc2N)cc1F	-1	1	26	0	nt	nt
O=C(N/N=C/c1ccc([N+](=O)[O-])cc1)c1cccs1	0	-40	-3	0	nt	nt
OC(CNCC1CCCO1)COc1ccc(OCC(O)CNCC2CCCO2)cc1 (stereo unspecified)	1	2	9	0	nt	nt
COc1ccc(NC(=O)c2ccc(S(=O)(=O)N3CCCC3)cc2)cc1	0	1	8	0	nt	nt
CC(C)NC(=O)c1cc(=O)[nH]c2ccc(S(=O)(=O)N3CCCCCC3)cc12	-1	4	10	1	nt	nt
CCSCCOC(=O)C1=C(C)NC2=C(C(=O)C(C(=O)OC)C(C)C2)C1c1cccc(OCc2ccccc2)c1 (stereo unspecified)	0	-2	71*	0	-18	-8
COc1ccc2cc3c(N)nn(C(=O)c4cccc(Cl)c4)c3nc2c1	-2	-2	-2	0	nt	nt
O=C(Nc1cccc(C(=O)N2CCOCC2)c1)c1cc(C(F)(F)F)cc(C(F)(F)F)c1	-1	9	-3	0	nt	nt
O=C(Nc1ccc2c(c1)Cc1ccccc1-2)c1cc(Cl)ccc1Cl	0	8	-8	0	nt	nt
O=C(CSc1ccc(F)cc1)N1CC(c2nc3ccccc3[nH]2)C1	0	5	60*	0	6	14
O=C(Nc1ccc(F)cc1)c1ccc(Cl)cc1Cl	-3	-22	12	1	nt	nt
O=C(c1cccc(F)c1)N1CCN(Cc2ccncc2)CC1	-2	-7	78*	1	64*	-6	AS interf DR=>5.7
CCN1CCN(C/C=C/c2ccc(N(C)C)cc2)CC1	0	0	9	0	nt	nt
